# B2AR arrestin: agonists driving beta-arrestin recruitment to human beta2-adrenergic receptor | P07550 | beta-arrestin recruitment to beta2AR, cell-based reporter | Potency, µM (highest dose often 46.1 µM), inactives show top-dose activation, actives largely listed as activators | 0.02% of 330,000 active;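 note: potency is the fitted concentration of half-maximal effect; 0% = DMSO controls and full agonism = EC100 isoproterenol or metaproterenol; nearly all actives have a fitted effect of over 65% in size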
# Target sequence (P07550 whole entry, looked up): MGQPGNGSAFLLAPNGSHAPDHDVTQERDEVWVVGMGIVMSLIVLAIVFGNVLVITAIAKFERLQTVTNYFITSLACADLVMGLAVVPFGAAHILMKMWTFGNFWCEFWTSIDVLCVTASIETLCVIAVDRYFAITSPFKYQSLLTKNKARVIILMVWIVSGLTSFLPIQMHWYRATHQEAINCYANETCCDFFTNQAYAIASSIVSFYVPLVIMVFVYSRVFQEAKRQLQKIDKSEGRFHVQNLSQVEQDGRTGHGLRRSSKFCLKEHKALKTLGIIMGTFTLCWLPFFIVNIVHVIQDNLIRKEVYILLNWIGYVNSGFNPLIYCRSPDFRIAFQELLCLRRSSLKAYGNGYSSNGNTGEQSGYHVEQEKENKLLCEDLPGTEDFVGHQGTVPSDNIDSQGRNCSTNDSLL
# CCT modulator: modulators of cytosolic chaperonin (CCT/TRiC) activity; 0.3% of 360,000 active; activity change, % (concentration not given with the values), hits read low; purified chaperonin ATPase assay, HTRF ADP detection, 30 min; AID 651819; in the data active = activity change below about -30%; note: % is set by controls: 0 for no effect and ±100 for the full control effect
#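 We incubate TRiC, 40 or 20 nM final, with library compounds at 76 uM and 10 uM ATP for 30 min at 37 °C. ADP formed is detected with Transcreener HTRF reagents after 30 min at room temperature.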
# TCR activator: activates T cell receptor signaling; 330,000 tested, under 10 active; Potency, µM (top dose mostly 9.22 µM), without a hit: top-dose activation of IL-2 secretion, most hits filed as activators; AID 504894; primary human leukocytes, anti-CD3, IL-2 HTRF, 48 h; note: % of control where 0% means no effect
#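 TCR engagement came from a-CD3 beads alone, with compounds added to primary human leukocytes for 48 hr. Secreted IL-2 bridged europium cryptate- and d2-labelled anti-IL-2 antibodies, giving FRET emission at 665nm after 320nm excitation.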
# MmCpn inh: blocks the Methanococcus maripaludis chaperonin Mm-Cpn; Potency, µM (series often up to 76.9 µM), for inactives: top-dose activity, negative = inhibition, actives largely listed as inhibitors; purified Mm-Cpn ATPase, ADP Transcreener TR-FRET; 0.031% of 330,000 active; note: potency is the fitted concentration of half-maximal effect; % is set by controls: 0 for no effect and ±100 for the full control effect; nearly all actives have a fitted effect of over 80% in size
#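 ATPase read-out: TR-FRET ADP immunoassay (anti-ADP Eu cryptate vs ADP-d2), ex 320 nm, em 590/665 nm; signal drops as ADP forms. Enzyme 25 nM, ATP 10 uM, 30 min at 37°C after 10 min compound preincubation.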
# TSHR antagonist: blocks TSH signaling through the human TSH receptor | P16473 | TSHR-expressing cells, TSH-stimulated cAMP HTRF, 2 h; active compounds read low | activity change, negative = inhibition, % at 11.5 µM | 0.2% of 330,000 active | AID 504810;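 active = activity change below a set negative limit, meaning inhibition stronger than a set level, cut at about -70% in these data; inconclusive = activity change between two set negative limits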; note: % is set by controls: 0 for no effect and ±100 for the full control effect
#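 TSHR-expressing cells, 200/well, pre-treated with compound, then stimulated with EC80 TSH (4nM final) for 2 hours at 37 deg C. cAMP measured by competitive HTRF: anti-cAMP cryptate antibody in lysis buffer plus cAMP-d2, read after 30 minutes at room temperature.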
# * marks the source's active call; other numbers are inactive results; ? = inconclusive; . = not tested or not shown; [ ] = remark or other dose. Only some compounds are listed: those with a hit (about 0.5% of all), similar ones and a draw of the others. Unless noted, calls come from the whole dose curve; as a rule, active = well fitted curve in the direction sought with a large enough effect; inconclusive = small, poorly fitted or top-dose-only effect, or another doubt; inactive = no such curve, though single readings can be large; an effect the other way counts as inactive or inconclusive.
SMILES,B2AR arrestin,CCT modulator,TCR activator,MmCpn inh,TSHR antagonist
CC(C)(C)c1n[nH]c(=S)n(/N=C/c2cccs2)c1=O,1.9%,-35.4*,2.8%[46.1 µM],-0.1%,-0.7
CCc1ccc2nc(N3CCN(C)CC3)c(C#N)cc2c1,0.5%,-49.4*,-5.5%,-2.2%,10.5
O=C(O)c1ccc(-c2nc(-c3ccccc3)cs2)cc1,0.1%,-4.1,1.6%,-3.5%,1.1
COc1ccccc1CNC(=O)CN1CCC(NC(=O)c2ccccc2F)CC1,0.4%,0.4,3.3%,-1.3%,21.5
COc1ccc(C2=NS(=O)(=O)N(C)C(C(=O)N3CCOCC3)=C2)cc1,0.1%,-0.5,1.3%,0.8%,7.5
CC1(C(=O)NC2CCCCC2)CCC(=O)N1Cc1cccnc1 (configuration not stated),-0.3%,1.1,-0.1%,0.6%,9.3
CC1(C)O[C@@H]2[C@H](O1)[C@@H](CO)O[C@H]2n1cnc2c(=O)[nH]cnc21,0.1%,-49.4*,3.8%,-3.3%,1.9
COc1cc(C2NC(=O)NC(C)=C2C(=O)OCc2ccc(C)cc2)cc(OC)c1OC (configuration not stated),0.2%,-2.8,2.9%,0.4%,39.3
CCOC(=O)c1cccc(OCC(O)CNCCOc2ccccc2F)c1 (configuration not stated),-0.1%,-0.8,1.4%,-0.3%,-105.7*
COc1ccc(CCNc2ncnc3c2oc2ccccc23)cc1OC,-0.1%,0.8,-9.9%,1.0%,-79.6*
CNC(=S)N1N=C(c2ccc(C)cc2)CC1c1ccc(N(C)C)cc1 (configuration not stated),-0.4%,0.4,6.9%,25.1µM*,-5.3
O=C(c1cccc(N2C(=O)C3C4C=CC(C4)C3C2=O)c1)N1CCN(c2ccccc2Cl)CC1 (configuration not stated),0.5%,-1.2,12.4%,2.1%,-1.5
O=C(CSc1nnc(-c2cccnc2)n1Cc1ccco1)c1ccccc1,0.4%,-1.2,2.8%,0.3%,0.1
O=C(Nc1cccc2ccccc12)c1ccccc1,0.6%,0.3,6.5%,1.2%,-82.0*
COC(=O)c1ccc(C23CC4(C2)[C@H](CN(C)[C@@H]4c2ccccc2)C3c2ccc(C(F)(F)F)cc2)cc1 (some centres not stated),-0.1%,-0.2,-6.2%,2.0%,37.9
S=c1[nH]nc(COc2ccccc2)n1/N=C/C=C/c1ccco1,7.6%,1.3,-1.2%,-2.7%,-11.9
COc1ccc(-c2cnc3c(NC(C)=O)cc(-c4cccc(C(=O)NCCN(C)C)c4)cn23)cc1OC,.,-1.3,.,.,.
COc1cc(NS(=O)(=O)c2ccc(C)cc2C)cc(OC)c1OC,-1.3%,-1.3,-3.4%,0.2%,-87.3*
Cc1cccc(N(CC(=O)NC(C)C)C(=O)c2ccc(N3CCCC3)nc2)c1,0.4%,-34.8*,6.4%,1.7%,-0.7
O=C1CC(Sc2ncccn2)C(=O)N1c1ccccc1 (configuration not stated),-0.6%,1.1,-4.3%,2.4%,-9.1
CC(=O)c1c(C)[nH]c(C(=O)OCC(=O)Nc2cc(Cl)ccc2[N+](=O)[O-])c1C,-0.3%,0.9,4.3%[46.1 µM],-3.0%,-76.6*
CN(C)S(=O)(=O)c1cccc(NC(=O)COC(=O)C2CCN(C(=O)c3ccc(F)cc3)CC2)c1,-0.1%,-1.8,-0.1%,1.0%,-15.2
CC(C)(C)c1ccc(OCC(O)CN2CCc3ccccc3C2)cc1 (configuration not stated),.,-57.5*,-0.6%,.,.
O=C(O)COc1ccc(NC(=O)c2ccc(NC(=O)c3ccco3)cc2)cc1,-1.2%,-4.0,3.5%,2.7%,0.4
Cc1onc(-c2ccccc2Cl)c1C(=O)NCCN1Cc2ccccc2C1=O,-1.6%,-1.1,0.0%,2.2%,3.6
COC(=O)c1cc(S(=O)(=O)Nc2nn(C)c3ccccc23)oc1C,-0.7%,-42.8*,0.7%,2.2%,4.5
O=C(CCCCCn1c(=S)[nH]c2ccc(N3CCOCC3)cc2c1=O)NCc1cccc(Cl)c1,-1.8%,-50.4*,8.2%,0.5%,-12.2
Cc1ccc(-c2csc(N(CCCN(C)C)C(=O)c3ccco3)n2)cc1,12.7%,0.2,1.8%,2.6%,11.4

# Screening data: PubChem BioAssay, National Center for Advancing Translational Sciences (NCATS)
